# Screening results deposited in PubChem BioAssay by National Center for Advancing Translational Sciences (NCATS).
# Sampled rows, rich in hits. Any-hit rate of the full collection: about 12%.
# JMJD2A Tudor: JMJD2A Tudor domain (human) inhibition; AlphaScreen JMJD2A-Tudor / H3K4me3 peptide binding; Potency, µM (top dose mostly 114 µM), without a hit: at the highest dose activity change, negative = inhibition, hits mostly inhibitors; actives 4.4% (n = 390,000); AID 504339; further: on the % scale 0 is the no-effect control and ±100 the full control effect; nearly all actives have a fitted effect of over 50% in size
# Sfp PPTase inh: inhibitors of Bacillus subtilis Sfp phosphopantetheinyl transferase; Biochemical Sfp PPTase activity, qHTS; actives 3.5% (n = 310,000); Potency, µM, inactives show largest response in the series, negative = inhibition, hits mostly inhibitors; AID 1490; Q9F4F7;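 further: the enzyme is Sfp with the accession as filed and its product quenches rhodamine fluorescence; 0% = enzyme reaction without inhibitor and -100% = no enzyme wells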
#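 After 15 min at room temperature with compound, 15 nM Sfp received 5 uM rhodamine-CoA plus 12.5 uM BHQ-2-ybbR (50 mM Hepes pH 7.6, 10 mM MgCl2). Rate came from the fluorescence difference over 30 min, ex 525/em 598 nm.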
# HP1b binding inh: inhibitors of HP1-beta chromodomain binding to methylated histone tails | actives 0.56% (n = 390,000) | P83916 | Potency, µM (series often up to 114 µM), for inactives: at the highest dose activity change, negative = inhibition, hits mostly inhibitors | AID 540317 | AlphaScreen HP1-beta / biotin-H3K9me3 peptide binding; further: nearly all actives have a fitted effect of over 70% in size
#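 HP1-beta protein (50 nM final) preincubated 30 min at room temperature with biotinylated H3(1-18)K9me3 peptide (50 nM) in PBS pH 7.4, 0.01% Tween-20, then compound added for 30 min. AlphaScreen streptavidin donor/nickel chelate acceptor beads (10 ug/mL final), 30 min dark, luminescence read.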
# BAZ2B block: BAZ2B (human) inhibition; actives 4.4% (n = 360,000); Potency, µM (titrated, usually from 114 µM), for inactives: top-dose activity change, negative = inhibition, hits mostly inhibitors; AlphaScreen BAZ2B-H3K14Ac peptide displacement; Q9UIF8; further: on the % scale 0 is the no-effect control and ±100 the full control effect; nearly all actives have a fitted effect of over 60% in size
#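 Inhibition is scored as reduced AlphaScreen emission. The BAZ2B/b-H3(5-23)K14Ac complex (50 nM each) in PBS pH 7.4, 0.01% Tween-20 meets compound (up to 110 uM) for 30 min at RT before bead addition.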
# G9a block: inhibitors of human histone lysine methyltransferase G9a | Potency, µM (top dose mostly 102 µM), inactives show top-dose activity, negative = inhibition, most hits filed as inhibitors | Q96KQ7 | G9a H3K9 monomethylation, AlphaScreen, 2 h | actives 8.8% (n = 350,000) | AID 504332; further: on the % scale 0 is the no-effect control and ±100 the full control effect; nearly all actives have a fitted effect of over 75% in size
#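 Readings reflect AlphaScreen signal from monomethyl-H3K9 antibody detection. HMT at 20 nM; substrate b-H3K9 500 nM; cofactor SAM 20 uM; 2 h RT reaction; compounds tested as titrations in qHTS with 15 min preincubation.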
# TDP1 inh: inhibitors of human tyrosyl-DNA phosphodiesterase TDP1; Q9NUW8; recombinant TDP1, AlphaScreen DNA substrate cleavage; Potency, µM (highest dose often 130 µM), without a hit: at the highest dose activity change, negative = inhibition, most hits filed as inhibitors; actives 0.28% (n = 350,000); AID 485290; further: on the % scale 0 is the no-effect control and ±100 the full control effect; nearly all actives have a fitted effect of over 40% in size
# Target sequence (Q9NUW8 whole entry, looked up): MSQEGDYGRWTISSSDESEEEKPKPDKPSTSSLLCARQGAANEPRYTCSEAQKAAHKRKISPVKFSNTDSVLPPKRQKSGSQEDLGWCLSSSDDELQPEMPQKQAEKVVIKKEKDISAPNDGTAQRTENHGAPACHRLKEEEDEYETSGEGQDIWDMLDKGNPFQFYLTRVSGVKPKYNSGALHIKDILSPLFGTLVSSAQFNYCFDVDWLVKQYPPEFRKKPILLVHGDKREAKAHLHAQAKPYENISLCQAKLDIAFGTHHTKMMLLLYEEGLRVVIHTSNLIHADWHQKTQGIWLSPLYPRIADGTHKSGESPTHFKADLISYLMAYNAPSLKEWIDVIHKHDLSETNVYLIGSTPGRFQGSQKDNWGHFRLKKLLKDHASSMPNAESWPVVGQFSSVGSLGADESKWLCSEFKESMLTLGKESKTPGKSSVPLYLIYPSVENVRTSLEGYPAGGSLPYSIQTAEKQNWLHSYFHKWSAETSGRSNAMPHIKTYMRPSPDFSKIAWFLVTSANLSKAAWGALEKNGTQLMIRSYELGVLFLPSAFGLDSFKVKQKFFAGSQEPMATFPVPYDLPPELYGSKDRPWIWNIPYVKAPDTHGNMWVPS
#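 Tdp1 1 nM final; 15 min RT w/ cpd; substrate 15 nM, 5 min; beads 10 ug/ml, 10 min; AlphaScreen read. Neg ctrl: no enzyme.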
# Numbers without * were called inactive; ? = inconclusive; . = not tested or not shown; ! = repeats disagree; [ ] = remark or other dose. The call rests on the fitted dose curve; in most records, active means well fitted curve in the direction sought with a large enough effect; inconclusive means small, poorly fitted or top-dose-only effect, or another doubt; inactive means no such curve, though single readings can be large; an effect the other way counts as inactive or inconclusive. Potency means the concentration at half of the fitted maximal effect.
SMILES,JMJD2A Tudor,Sfp PPTase inh,HP1b binding inh,BAZ2B block,G9a block,TDP1 inh
Cc1cc(C)nc(NN2C(=O)C=CC2=O)n1,?,14µM*,?,1%,2.8µM*,.
CCOC(=O)c1ccc2c(c1)nc(SC/C(O)=C(\C#N)c1nc3ccccc3[nH]1)n2CC,-29%,18%,28%,-2%,50µM*,6%
Cc1cc(C)cc(N2C(=O)CC(Sc3ccccc3C(=O)O)C2=O)c1 (centres undefined),?,56µM*,40%,-12%,?,1%
Cc1cc2c(s1)c1cnn(Cc3ccc(C)c(F)c3F)c(=O)c1n2C,-19%,.,.,.,.,-14%
COc1ccc(-n2cc(-c3ccc(Cl)cc3)[nH]c2=S)cc1,0%,2%,47%,-2%,.,1%
O=[N+]([O-])c1cccc(OCCN2CCC(Cc3ccccc3)CC2)c1,14µM*,-14%,?,56µM*,11µM*,.
O=C(Nc1ccc(C(=O)N2CCN(c3ccccn3)CC2)cc1)c1ccc(Br)o1,-32%,.,-1%,?,11%[2.33 µM],-10%
CC(=O)Nc1cccc(C(=O)NCc2ccc3c(c2)CCN3C(C)=O)c1,-2%,.,18%,-6%,0%[59 µM],0%
COc1cccc(C(=O)C[n+]2cccc3cc(OC)ccc32)c1,-5%,.,40%,-12%,?,0%
COc1cc2nc(N(CCCN(C)C)C(=O)c3ccc(S(=O)(=O)N4CCc5ccccc54)cc3)sc2cc1OC,50µM*,.,?,?,11µM*,.
CCNS(=O)(=O)c1ccc(CCC(=O)N2CCc3ccccc3C2)cc1,-6%,13%,48%,-31%,-31%,.
CC1Sc2ccc(S(=O)(=O)CCC(=O)NCc3ccccc3)cc2NC1=O (centres undefined),79µM*,5%,?,-18%[57.1 µM],-23%,-19%
Clc1cccc(OCCCCN2CCCCC2)c1,22µM*,-13%,?,56µM*,?,.
O=C(Nc1ccc(F)cc1)c1cccc(N2C(=O)C3C4CCC(C4)C3C2=O)c1 (centres undefined),18%,2%,27%,-1%,3.2µM*,-1%
CN(C)c1ccc(S(=O)(=O)NCC(=O)N2CCN(S(=O)(=O)c3cccc(F)c3)CC2)cc1[N+](=O)[O-],-34%,.,10%,.,.,.
Brc1ccc([C@H]2CN3CCSC3=N2)cc1,6.3µM*,.,?,.,?,10%[56.1 µM]
Cc1ccc(CN(Cc2ccco2)C(=S)NCC(=O)NC2CC2)cc1,-21%,50µM*,5%,-34%,18µM*,5%
CCOc1ccc(NC(=O)/C(C#N)=C/c2cn(CC(=O)O)c3ccccc23)cc1,-24%,-3%,21%,-32%,?,9%
NC(=O)CC(NC(=O)c1cccc(Br)c1)c1ccc(N2CCN(c3ccccn3)CC2)c([N+](=O)[O-])c1 (centres undefined),?,3%,-6%,?,50µM*,.
COc1cc(C(=O)c2nccc3cc(OC)c(OC)cc23)c([N+](=O)[O-])cc1OC,?,11%,7%,?,45µM*,11%
O=C(Nc1nc2n(n1)C(c1ccccc1)C=C(c1ccccc1)N2)c1ccccc1 (centres undefined),56µM*,.,50%,20µM*,10µM*,.
O=C(CSc1nc2ncc(Br)cc2[nH]1)c1ccc([N+](=O)[O-])cc1,?,-10%,?,?,14µM*,6%
COc1cc(Br)c(C(=O)c2nccc3cc(OC)c(OC)cc23)cc1OC,45µM*,6%,2%,?,-19%,6%
CCc1ccc2oc(=O)cc(CN3CCN(Cc4ccccc4)CC3)c2c1,-22%,3%,51%,-5%,45µM*,.
COc1cc(/C=C/c2cccc[n+]2C)ccc1OCC(=O)Nc1ccccc1C,-4%,16%,-10%,-23%,-7%[59 µM],.
SMILES,JMJD2A Tudor,Sfp PPTase inh,HP1b binding inh,BAZ2B block,G9a block,TDP1 inh
CCC/C=C(\CCC)C(NS(=O)(=O)c1cccs1)c1ccc(C(=O)OC)cc1 (centres undefined),.,22%,.,.,.,1%
COc1ccc(-n2c(-c3cccc(C)c3[N+](=O)[O-])n[nH]c2=S)cc1,?,16%,?,-5%,3.2µM*,2%
O=C(NCC1CCCO1)c1ccc2c(=O)n(CC3CCCO3)c(SCC(=O)N3CCCC3)nc2c1 (centres undefined),-11%,-14%,28%,.,-26%,7%
COc1ccc(C(=O)CSc2nnc3ccccn23)cc1OC,-16%,13%,75%,-1%,2%[59 µM],6%
Cc1ccccc1NC(=S)NCc1ccc2[nH]c3c(c2c1)CCCC3,40µM*,5%,?,40µM*,40µM*,-5%
O=C(CNC(=O)c1ccc(Br)o1)Nc1cccc(S(=O)(=O)N2CCOCC2)c1,-23%,.,-3%,-1%,50µM*,0%[0.505 µM]
O=C(COc1cccnc1[N+](=O)[O-])c1ccc(Cl)s1,40µM*,2µM*,?,40µM*,.,1%
NC(CCC(=O)NCS(=O)(=O)O)C(=O)O (centres undefined),.,50µM*,.,.,26%[12.7 µM],3%[56.1 µM]
CSc1nnc2c(n1)c(C)nn2-c1cccc(C)c1,?,-16%,-35%,28µM*,10µM*,8%
COc1cc(/C=N/N(C)S(=O)(=O)c2ccc(C)cc2)cc([N+](=O)[O-])c1O,-31%,-24%,-2%,?,?,.
CCC(CC)c1nnc(NC(=O)C2CCCO2)s1 (centres undefined),5%,-25%,15%,-34%,?,0%
O=C(O)Cn1ncc2ccccc2c1=O,2%,10%,57%,-15%,4%,-6%
NC(=O)c1ncn([C@@H]2O[C@H](CNCc3cccn3-c3ccncc3)[C@@H](O)[C@H]2O)n1,-17%,.,20%,.,.,.
NC(CSS(=O)(=O)O)=NCCC12CC3CC(CC(O)(C3)C1)C2,-10%,50µM*,?,6%,10µM*,3%
Cc1ccc2nc(-c3ccncc3)c(Nc3ccccc3)n2c1,-28%,3%,75%,-36%,-3%[59 µM],1%
COc1cc(/C=N/Nc2cccc(C)c2)ccc1OC(=O)c1cccs1,?,5%,15%,-38%,10µM*,3%
Cc1[nH]c2ccccc2c1C1=NNC(=Nc2ccc(F)cc2)SC1,56µM*,22µM*,?,?,?,5%
Cc1ccc(NS(=O)(=O)c2ccc(-c3cc(C)no3)cc2)c(Br)c1,9%,.,46%,-1%,?,6%
CN1CCC(Nc2ncc3ncnc(Nc4ccc(F)c(Cl)c4)c3n2)CC1,.,-24%,.,.,?,8%
CCOC(=O)N1CCN(C(=O)CSc2nnc3[nH]c(=O)c(C)c(C)n23)CC1,-1%,.,35%,-3%,14µM*,.
Cc1ccc(S(=O)(=O)NNC(=O)c2ccc(O)cc2)cc1,2%,?,22%,-18%,?,-3%
Clc1ccc(C=NN2CCCCCC2)cc1,35µM*,.,-33%,.,.,.
